An excerpt weighted towards active compounds, which were near 2.2% of everything screened.
CF NFkB block – blocks PAF-induced NF-kB reporter in cystic fibrosis cells. KKLEB NF-kB-GFP reporter, GFP fluorescence overnight. inhibition, % at 5 µM. 360,000 tested, 0.86% active;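 active = at least 50% inhibition at 5 µM, scaled per plate between neutral and stimulator controls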;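 note: PAF is a Pseudomonas aeruginosa culture filtrate used as stimulus; plate controls were PAF-stimulated DMSO wells for no effect and unstimulated DMSO wells for full effect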
iPSC survival up – enhancers of human iPSC single-cell survival | hiPSC single-cell survival, ATPlite luminescence; 100% = ROCK inhibitor wells, 0% = DMSO | survival enhancement, % at 20 µM | 360,000 tested, 0.044% active; in the data active = survival enhancement above about 18%;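 note: cells exposed to compounds for 16 hours before the ATP read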
KKLEB cytotox – CF airway cell cytotoxicity counter-screen; AID 602141; KKLEB CF airway cells viability, ATPlite luminescence, overnight; hits give low values; cells stimulated with P. aeruginosa culture filtrate; activity change (cytotoxicity), % at 5 µM; 360,000 tested, 0.36% active;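 active = corrected activity change at or below -50% at 5 µM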
PPC-1+TRAIL kill – kills PPC-1 cancer cells in the presence of TRAIL; PPC-1 cells + TRAIL, ATPLite viability luminescence; cell killing (% activity), % at 4 µM or 5 µM; 220,000 tested, 0.41% active;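 active = cell killing above 50% in the first pass at 4 µM, then a duplicate retest at 5 µM averaging 50% or more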;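 note: plate controls were cells with TRAIL plus DMSO for no effect and medium-only wells lacking cells for full effect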
TRAIL sens C8 – sensitizes caspase-8 expressing cells to TRAIL; NB7+C8 cells + TRAIL, ATPlite viability luminescence; inhibition (viability loss, TRAIL sensitization), % at 10 µM; 360,000 tested, 1% active; AID 624354;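 active = compounds causing at least 50% loss of cell viability in the single-dose screen, relative to plate controls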
HIF-2a inh – inhibitors of HIF-2a; 360,000 tested, 0.72% active; 786-0 RCC cells HIF-2a reporter, luciferase luminescence, overnight; inhibition, % at 18.8 µM;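 active = inhibition of the luminescence signal of 40% or more relative to plate controls, in a single-dose primary screen at 18.75 µM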
An asterisk follows results filed as active; / = no result given.

SMILES	CF NFkB block	iPSC survival up	KKLEB cytotox	PPC-1+TRAIL kill	TRAIL sens C8	HIF-2a inh
O=C(N/N=C/c1cc(Cl)ccc1O)c1ccccc1Br	-9.2	-1.4	-5.8	20.5	52.5*	-26.5
COc1ccc(C(=O)NN(C)c2nc(C(F)(F)F)nc3ccccc23)cc1	74.6*	-0.3	-8.1	-8.1	-31.9	36.0
CN(C(=O)COC(=O)C1CCN(S(=O)(=O)c2c(Cl)cccc2Cl)CC1)C1CCS(=O)(=O)C1 (centres undefined)	-5.1	0.2	6.5	/	-9.1	7.3
COc1ccc([N+](=O)[O-])cc1NC(=O)C(C)OC(=O)Cn1[nH]c(=O)c2ccccc2c1=O (centres undefined)	6.2	0.5	8.9	/	-3.5	13.3
COc1ccc2oc(C(=O)Nc3nnc(C)s3)c(C)c2c1	-58.9	-0.5	-26.0	/	70.4*	-196.8
COc1ccc(C(=O)Nc2ccccc2C(=O)Nc2cc(C)ccn2)cc1	-2.1	-0.7	-27.3	/	68.0*	-216.6
COc1ccc(/C(N)=N/OC(=O)c2c(-c3ccccc3Cl)noc2C)cc1OC	-0.1	0.0	-14.4	/	93.2*	11.1
Cc1cccc(-n2ncc3c(NC(C)C)ncnc32)c1	36.5	-3.4	-12.8	31.0	66.4*	-200.0
COc1ccc(C)cc1NC(=O)CN1CCCN(S(=O)(=O)c2ccc(Br)cc2)CC1	-6.0	1.8	-3.8	/	-53.8	12.0
CCOc1ccc(-n2nc3ccc(N)cc3n2)cc1	1.0	-0.5	-19.9	/	35.1	35.5
O=C(CCCN1C(=O)/C(=C/c2cccs2)SC1=S)NNC(=O)c1cccnc1	-8.3	-0.5	10.1	5.6	13.6	14.5
CSc1nccc(N/N=C/c2ccccc2)n1	-24.3	-0.7	5.2	/	18.6	-349.3
C=CC[n+]1c(-c2ccc(Cl)cc2Cl)csc1Nc1c(C)n(C)n(-c2ccccc2)c1=O	-12.0	-0.3	11.2	-2.8	30.6	14.8
COc1ccc(C(=O)c2sc(NC(C)C)nc2N)cc1OC	57.7*	2.1	-4.4	9.1	-19.7	-13.9
O=c1cc(-c2ccccc2)[nH]c2ccccc12	27.4	3.0	-5.0	7.1	8.0	-22.3
O=C(Oc1c(CN2CCOCC2)cc(Cl)c2cccnc12)c1ccccc1Br	-1.5	-0.3	15.2	-0.3	55.1*	24.2
CN(C)CCCN(C(=O)/C=C/c1cccs1)c1nc2c(F)cccc2s1	18.6	-0.5	-10.9	14.1	55.0*	14.2
Cc1ccc2nc(C(Cl)(Cl)Cl)nc(N/N=C/c3ccncc3)c2c1	-1.6	4.5	11.7	17.6	-7.3	18.2
O=C(Cn1nc2n(c1=O)-c1ccccc1SC2)N/N=C/c1ccncc1	2.4	-0.2	-4.1	12.4	3.1	17.6
Cc1ccc(S(=O)(=O)N2CCC(C(=O)N/N=C/c3ccncc3)CC2)cc1	1.2	2.2	-0.1	8.5	6.7	20.8
COc1cccc(C(=O)Nc2cccc(-c3nc4ncccc4o3)c2C)c1	-16.8	-2.8	-0.4	2.3	-25.8	-52.9
COc1ccc(OC)c(CN2C(=O)c3ccccc3C2c2nnnn2-c2c(C)cccc2C)c1 (centres undefined)	/	-1.0	/	/	17.1	10.7
C#Cc1ccc(NC(=O)C2(C)CCN2C(=O)c2ccccc2CCc2ccccc2)cc1 (centres undefined)	-4.9	3.6	1.1	/	89.1*	0.7
O=C(O)CSc1cc(NS(=O)(=O)c2cccc([N+](=O)[O-])c2)c2ccccc2c1O	72.2*	-0.6	-7.2	33.7	40.6	14.8
Cn1c(=O)cc(OCCCC(=O)Nc2cccc(Cl)c2)c2ccccc21	-131.5	20.8*	11.4	/	0.8	-168.0
SMILES	CF NFkB block	iPSC survival up	KKLEB cytotox	PPC-1+TRAIL kill	TRAIL sens C8	HIF-2a inh
COc1cccc(NC(=O)CSc2nnc(-c3cc(C)n(-c4ccccc4)c3C)o2)c1	-6.5	-1.2	-0.7	11.3	12.7	41.8*
Cc1ccnc(NC(=O)c2oc3ccccc3c2C)c1	-24.4	0.0	-26.9	/	65.7*	-70.6
C(=N\NC1=Nc2cccc3cccc1c23)/c1ccccc1	-28.7	-2.0	-7.4	32.4	49.9*	-198.2
CN1C2CCC1/C(=C\c1ccccc1)C(=O)/C2=C\c1ccccc1	-70.5	-4.9	8.6	2.7	36.4	88.6*
COc1ccc(CC(=O)Nc2cccc(-c3nnc(-c4ccccc4)o3)c2)cc1OC	-18.2	0.5	0.1	23.9	56.2*	-297.4
CN(C)c1ccc(/C=c2\sc3n(c2=O)CCCN=3)cc1	-4.5	-6.5	-8.5	28.7	62.0*	-9.0
Cc1cc(C(=O)CCl)c(C)n1CCc1ccccc1	/	/	/	25.4	/	/
COC(=O)C(C#N)C(=C1C(=O)CC(C)(C)CC1=O)c1ccc(O)cc1 (centres undefined)	-6.5	-2.0	-50.0*	19.3	-15.5	-1.4
COc1cc2c(cc1OC)C(C1C(=O)CC(C)(C)CC1=O)N(C(=O)CCl)CC2 (centres undefined)	-17.6	1.3	-0.9	11.5	-10.8	2.8
Cc1cc(NCCCCCCCNc2cc(C)nc3cc([N+](=O)[O-])ccc23)c2ccc([N+](=O)[O-])cc2n1	7.0	-3.4	10.7	/	57.6*	32.9
CC(C)[C@H](NC(=O)[C@@H]1Cc2ccccc2CN1)C(=O)Nc1ccc2c(c1)OCO2	3.6	0.6	7.2	/	3.0	-81.2
CCCCCCCCCCOC(=O)Cn1c(COc2ccccc2C)[n+](C)c2ccccc21	59.9*	-0.5	-42.4	/	49.1	1.9
CCc1nnc(NC(=O)c2cc3c(s2)CCCCC3)s1	-21.3	-3.4	-2.5	/	38.1	-168.4
COC(=O)c1ccc(CNC(=O)CN2C(=O)NC(Cc3ccccc3)(c3ccccc3)C2=O)cc1 (centres undefined)	1.9	-1.6	-20.4	/	8.0	14.9
Cc1ccc2nc(-c3ccc(NC(=O)CN(c4ccccc4C)S(C)(=O)=O)cc3)sc2c1	-21.8	-1.9	-2.1	12.6	43.0*	-216.0
O=C(/C(N=Nc1cccc([N+](=O)[O-])c1)=C(/O)c1ccc(Br)cc1)C(F)(F)F	51.1*	0.0	-57.7*	8.3	7.0	-161.2
O=Cc1ccc(O)c2ncccc12	-2.4	0.2	-4.1	12.5	56.5*	9.3
N#Cc1cc2ccncc2c2ccccc12	6.3	2.1	-21.5	/	-12.6	22.4
O=C(CCOc1ccccc1)Nc1ccc(Cl)c(S(=O)(=O)N2CCOCC2)c1	-11.1	-0.3	-3.3	/	-8.3	13.1
COc1ccc2nc(SCC(=O)Nc3ccc4sc(C)nc4c3)c(C#N)cc2c1	16.7	3.0	-61.6*	-8.9	19.1	-59.1
CC(C)(C)c1ccc2c(c1)C(=O)c1ccccc1C2=O	-15.2	-1.3	-20.7	23.5	56.5*	-183.2
N/C(Cc1ccc(Cl)cc1)=N\OC(=O)c1ccccc1	-12.0	1.6	-1.0	0.4	47.6	-16.4
COC(=O)c1ccc(COc2ccc(/C=N/O)cc2)o1	-22.4	-0.4	5.2	0.2	2.5	-91.6
